Measured values taken from PubChem BioAssay (NCATS).
Inconclusive results are not listed. Activity calls are given as the source filed them. Calls follow the shape of the dose curve; as a rule, active = well fitted curve in the direction sought with a large enough effect; inconclusive = small, poorly fitted or top-dose-only effect, or another doubt; inactive = no such curve, though single readings can be large; an effect the other way counts as inactive or inconclusive.

Molecular target: Cytochrome P450 3A4 (Homo sapiens) (UniProt P08684)
Sequence (P08684 whole entry, looked up): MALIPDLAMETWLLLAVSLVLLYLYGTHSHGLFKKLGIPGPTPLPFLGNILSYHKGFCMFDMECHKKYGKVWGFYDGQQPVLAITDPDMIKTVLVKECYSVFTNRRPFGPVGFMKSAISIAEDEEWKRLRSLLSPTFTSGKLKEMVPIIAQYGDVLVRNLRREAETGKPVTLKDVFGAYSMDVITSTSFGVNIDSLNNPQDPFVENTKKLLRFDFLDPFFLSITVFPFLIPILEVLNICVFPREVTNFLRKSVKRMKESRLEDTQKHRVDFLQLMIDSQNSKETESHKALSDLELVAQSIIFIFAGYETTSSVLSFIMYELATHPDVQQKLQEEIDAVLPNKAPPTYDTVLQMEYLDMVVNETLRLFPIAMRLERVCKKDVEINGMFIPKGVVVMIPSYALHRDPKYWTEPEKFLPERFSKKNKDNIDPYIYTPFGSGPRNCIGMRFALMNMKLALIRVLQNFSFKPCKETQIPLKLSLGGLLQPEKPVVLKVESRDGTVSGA
Assay: qHTS Assay for Inhibitors and Substrates of Cytochrome P450 3A4 (AID 884); also: nearly all actives have a fitted effect of over 50% in size; also: potency is read from the fitted curve at half-maximal effect; as to activity change, negative = inhibition: % is scaled to controls: 0 for no effect and ±100 for the full control effect
Conditions: recombinant CYP3A4, Luciferin-PPXE luminescence; series mostly up to 57.1 µM; activity change, negative = inhibition: at the top concentration
Summary of the method: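 Luminescent readout of luciferin produced by CYP3A4 (20 nM) dealkylation of Luciferin-PPXE, 25 uM (its KM). NADPH-driven reaction ran 60 min at RT after 10 min compound preincubation; data scaled to 57 uM ketoconazole as 100% inhibition.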

Potency, active:
COc1ccc(CNc2ccnc(-c3cccc(C#N)c3)n2)c(OC)c1 2 µM
c1ccc(CNc2ccnc(-c3ccc4c(c3)OCO4)n2)cc1 0.794 µM
COc1ccc(C(=O)N2CCC[C@@]3(CCN(Cc4cc(C(F)(F)F)cc(C(F)(F)F)c4)C3)C2)cc1 3.16 µM
COc1ccc(CNc2nc(-c3ccc4c(c3)OCO4)nc3ccccc23)c(OC)c1 1.26 µM
COc1cccc(-c2nccc(NCc3cccs3)n2)c1 5.01 µM

Activity change, negative = inhibition, inactive:
COc1c(O)cc2oc3cc(O)c(CC=C(C)C)c(O)c3c(=O)c2c1CC=C(C)C -27.9%

Molecular target: Cytochrome P450 3A4 (Homo sapiens) (UniProt P08684)
Assay: qHTS Assay for Activators of Cytochrome P450 3A4 (AID 885); also: nearly all actives have a fitted effect of over 65% in size
Conditions: recombinant CYP3A4, Luciferin-PPXE luminescence, 60 min; series mostly up to 57.1 µM; activity change, positive = activation: at the top concentration
Summary of the method: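 Using 20nM recombinant human CYP3A4 in potassium phosphate (200mM), substrate Luciferin-PPXE at 25uM, luminescent luciferin detection followed a 60-min RT NADPH reaction; data scaled to 57 uM ketoconazole.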

Activity change, positive = activation, inactive:
COc1ccc(C(=O)N2CCC3(CCN(Cc4cc(C(F)(F)F)cc(C(F)(F)F)c4)CC3)CC2)cc1 -54.6%
COc1ccc(CNc2ccnc(-c3cccc(C#N)c3)n2)c(OC)c1 -87.5%
c1ccc(CNc2ccnc(-c3ccc4c(c3)OCO4)n2)cc1 -96.2%
COc1ccc(CNc2nc(-c3ccc4c(c3)OCO4)nc3ccccc23)c(OC)c1 -106%
COc1ccc(-n2c(=O)c(-c3cccs3)nc3cnc(Nc4cccc(OC)c4)nc32)cc1 -27.9%
COc1ccccc1CNc1nc(-c2cccnc2)nc2ccccc12 -53.8%
CN(C)c1ncnc2ccc(-c3ccccc3C(F)(F)F)cc12 -49.6%
COc1cccc(Cn2c(=O)c(-c3cccs3)nc3cnc(Nc4cccc(OC)c4)nc32)c1 -35.7%
O=C(c1csnn1)N1CCC2(CC1)CN(c1cccc(-c3ccccc3)c1)C2 -49.3%
COc1cccc(-c2nccc(NCc3cccs3)n2)c1 -111%
Cc1c(CC(C)(C)C(=O)O)n(Cc2ccc(Cl)cc2)c2ccc(F)cc12 -57.8%
Cn1cc(-c2nc3cnc(N4CCOCC4)nc3n(CCC#N)c2=O)c2ccccc21 -50.4%
COc1ccc(-c2nc3cnc(Nc4cccc(OC)c4)nc3n(Cc3cccs3)c2=O)cc1 -36.6%
c1csc(CNc2ccnc(-c3ccc4c(c3)OCO4)n2)c1 -117%
O=c1c(-c2cccs2)nc2cnc(N3CCOCC3)nc2n1CCc1ccccc1 -59.8%
COC(=O)C1=C(C)NC(C)=C(C(=O)OCCSc2ccccc2)[C@@H]1C -93.9%
COc1cccc(Cn2c(=O)c(-c3ccc(Cl)cc3)nc3cnc(N4CCNCC4)nc32)c1 -45%

Potency, inactive:
COc1c(O)cc2oc3cc(O)c(CC=C(C)C)c(O)c3c(=O)c2c1CC=C(C)C
